A selection: hits, their analogues and other compounds. The true share with any hit is near 5.7%.
FAS-TE inh = blocks the thioesterase domain of human fatty acid synthase | P49327 | recombinant FAS-TE, OMFH fluorogenic substrate, fluorescence endpoint | inhibition, % at 15 µM | actives 0.67% (n = 360,000);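 active = compounds whose normalised, plate-corrected inhibition of enzyme fluorescence in the single-dose primary screen is 50% or more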;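 also: 0% = DMSO with enzyme and 100% = substrate without enzyme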
MPTP inh = inhibitors of mitochondrial permeability transition pore; isolated mouse mitochondria, Ca2+ swelling absorbance, 30 min; inhibition, % at 10 µM; actives 1.4% (n = 360,000);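 active = inhibition of 50% or more, scaled per plate between neutral and stimulator controls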;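 also: 0% = DMSO wells given calcium and 100% = 1 mM EGTA wells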
GRIN3A LBD mod = modulators (binders) of human NR3A ligand-binding domain | NR3A LBD differential scanning fluorimetry, Tm shift; 0% = protein alone, 100% = glycine-bound protein | Tm shift relative to glycine control, % at 25 µM | actives 2.5% (n = 340,000) | AID 1259313;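 active = melting temperature shift of at least 10% of the positive control shift, at one fixed dose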
rCAG RNA binder = molecules binding r(CAG) RNA repeats. actives 1.3% (n = 370,000). r(CAG) RNA repeat, TO-PRO-1 dye displacement fluorescence. inhibition, % at 3 µM;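 active = inhibition above the plate cutoff, the mean of all test compounds on that plate plus 3 SD, cut at about 35% in these data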;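 also: 0% = DMSO alone and 100% = 100 µM mitoxantrone as full dye displacement; higher means more dye released from RNA so lower well fluorescence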
Myeloid diff MLP = compounds promoting myeloid differentiation | actives 1% (n = 360,000) | ER-HoxA9 myeloid progenitors, lysozyme-GFP differentiation, flow cytometry | calls only at 10 µM | AID 624256;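 active = normalized GFP-positive differentiation at or above the plate's own cutoff, the solvent-only control mean plus 3 SD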;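 also: cells exposed to compound for four days before flow analysis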
rCAG binder conf = r(CAG) RNA repeat binding, confirmation. shares compounds with rCAG RNA binder. TO-PRO-1 dye displacement fluorescence. inhibition, % at 3 µM. actives 70% (n = 4,300). AID 652065;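 active = inhibition above a per-plate cutoff, the mean inhibition of sample wells plus 3 SD, cut at about 35% in these data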;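 also: loss of TO-PRO-1 fluorescence as compound displaces dye from 1x1 AA loop RNA; 0% = DMSO only wells and 100% = 100 µM mitoxantrone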
DNA CAG counter = counter-screen for rCAG RNA binders: DNA CAG dye complex inhibitors. shares compounds with rCAG RNA binder. d(CAG) DNA oligo TO-PRO-1 dye displacement, fluorescence. inhibition, % at 3 µM. actives 94% (n = 4,300). AID 652068;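 active = inhibition above its plate's cutoff, the mean test-well inhibition plus 3 SD, cut at about 4.8% in these data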;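 also: 0% = DNA dye mix with DMSO and 100% = 100 µM mitoxantrone; hits displace the dye from DNA and so lower well fluorescence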
The depositor's hits bear a star.

`O=C(O)c1ccc(Cl)c(S(=O)(=O)N(Cc2ccccc2)c2ccccc2)c1` gave FAS-TE inh -1, MPTP inh 1, GRIN3A LBD mod 3, rCAG RNA binder 38*, Myeloid diff MLP inactive, rCAG binder conf 39* and DNA CAG counter 9.6*.
O=C(O)c1cccc(NC(=O)c2cccc(S(=O)(=O)N3CCc4ccccc4C3)c2)c1 was read as FAS-TE inh -2, MPTP inh -2, GRIN3A LBD mod 0, rCAG RNA binder 37*, Myeloid diff MLP inactive, rCAG binder conf 23 and DNA CAG counter 4.5*.
For CC(C)n1cnnc1SCC(=O)NNC(=O)COc1ccc(Cl)cc1 the results were FAS-TE inh 0, MPTP inh -2, GRIN3A LBD mod 0, rCAG RNA binder 0 and Myeloid diff MLP inactive.
Screening O=S(=O)(Nc1nccs1)c1ccc(NCc2cc(Br)cc(Br)c2O)cc1 returned FAS-TE inh 1, MPTP inh 4, GRIN3A LBD mod 8, rCAG RNA binder 58*, Myeloid diff MLP inactive, rCAG binder conf 41* and DNA CAG counter 14*.
`O=C(O)c1cccc(-n2cccc2/C=C2/NC(=O)N(c3cccc(Cl)c3)C2=O)c1` gave FAS-TE inh -3, MPTP inh 3, GRIN3A LBD mod 0, rCAG RNA binder 36*, Myeloid diff MLP inactive, rCAG binder conf 35* and DNA CAG counter 10*.
Screening O=C(CNC(=O)c1sc2ccccc2c1Cl)NC1CC1 returned FAS-TE inh -6, MPTP inh -1, GRIN3A LBD mod 2, rCAG RNA binder 3 and Myeloid diff MLP inactive.
`COc1ccc(-c2nc(SCc3ccc(C#N)cc3)[nH]c(=O)c2C#N)cc1` gave FAS-TE inh -16, MPTP inh 7, GRIN3A LBD mod -19, rCAG RNA binder 12 and Myeloid diff MLP inactive.
COc1cc2c(c(OC)c1)C(=O)O[C@H](C)C[C@@H]1O[C@H]1CCCCC(=O)C2 was read as rCAG RNA binder 0.
`CC(C)c1[nH]nc2c1C(c1ccc(F)cc1)N(Cc1ccccc1)C2=O` (configuration not stated) gave rCAG RNA binder 2.
O=C(NCCc1ccccc1)c1ccc2c(=O)[nH]c3c(C(=O)NCC4CCCO4)sc(=S)n3c2c1 (configuration not stated) was read as FAS-TE inh 26, MPTP inh 0, GRIN3A LBD mod 3, rCAG RNA binder 91*, Myeloid diff MLP inactive, rCAG binder conf 93* and DNA CAG counter 71*.
For CC1CCCCC12NC(=O)N(CC(=O)c1ccc(Cl)s1)C2=O (configuration not stated) the results were FAS-TE inh 0, MPTP inh 3, GRIN3A LBD mod -1, rCAG RNA binder 1 and Myeloid diff MLP inactive.
`CC1CCc2nc3ccc(S(=O)(=O)N4CCC(C(=O)NC(C)c5ccccc5)CC4)cc3c(C(=O)O)c2C1` (configuration not stated) gave FAS-TE inh 0, MPTP inh 1, GRIN3A LBD mod -1, rCAG RNA binder 38*, Myeloid diff MLP inactive, rCAG binder conf 45* and DNA CAG counter 14*.
COc1ccc(NC(=O)CSc2nc(O)cc(=O)[nH]2)c(OC)c1 was read as FAS-TE inh -2, MPTP inh 0, GRIN3A LBD mod 1, rCAG RNA binder 47*, Myeloid diff MLP inactive, rCAG binder conf 4 and DNA CAG counter 2.
Cc1[nH]c2ccccc2c1CC(=O)Nc1ccc(Nc2cccnc2)c(-c2ccc(C(C)(C)C)cc2)c1 was read as rCAG RNA binder 19.
For CCN(CC)S(=O)(=O)c1ccc(NC(=O)c2ccc(Sc3nncn3C)c([N+](=O)[O-])c2)cc1 the results were FAS-TE inh 5, MPTP inh 0, GRIN3A LBD mod -5, rCAG RNA binder 36*, Myeloid diff MLP inactive, rCAG binder conf 13 and DNA CAG counter 5.8*.
Clc1ccc(-n2c(SCc3cccc4ccccc34)nnc2-c2ccco2)cc1 was read as rCAG RNA binder 5.
`C[C@@H]1ON(C)[C@H]2C[C@H]3c4cc(N5CCN(C)CC5)ccc4CCN3C[C@@H]12` gave rCAG RNA binder 3.
Screening COc1ccc(NC(=O)Nc2nc(C(N)C3CCCCC3)cs2)cc1 (configuration not stated) returned FAS-TE inh -5, MPTP inh 2, rCAG RNA binder 40*, Myeloid diff MLP inactive, rCAG binder conf 25 and DNA CAG counter 4.6*.
CN1CCN(S(=O)C23CC4CC(CC(C4)C2)C3)CC1 (configuration not stated) was read as FAS-TE inh -8, MPTP inh 3, GRIN3A LBD mod -4, rCAG RNA binder -4 and Myeloid diff MLP inactive.
CCSc1nc(-c2ccco2)ccc1C#N was read as FAS-TE inh 40, MPTP inh -1, GRIN3A LBD mod -5, rCAG RNA binder 56*, Myeloid diff MLP inconclusive, rCAG binder conf 11 and DNA CAG counter 8.6*.
O=C(Nc1ccc(F)cc1)C(c1ccccc1OC(F)(F)F)N1CCN(c2cccc(C(F)(F)F)n2)CC1 (configuration not stated) was read as MPTP inh 2, rCAG RNA binder 4 and Myeloid diff MLP inactive.
`Cc1noc(NS(=O)(=O)c2ccc(NC(=O)c3cc(S(=O)(=O)Nc4ccc(F)cc4)ccc3Cl)cc2)c1C` gave FAS-TE inh -2, MPTP inh 1, GRIN3A LBD mod 4, rCAG RNA binder 59*, Myeloid diff MLP inactive, rCAG binder conf 52* and DNA CAG counter 23*.
For Cc1cccn2c(=O)c3cc(C#N)c(=NC(=O)c4ccccc4)n(Cc4ccco4)c3nc12 the results were FAS-TE inh 31, MPTP inh -2, GRIN3A LBD mod -6, rCAG RNA binder 36*, Myeloid diff MLP inactive, rCAG binder conf 27 and DNA CAG counter 11*.
For C#CCN1C(=O)[C@]2(NCCc3c2[nH]c2ccc(OC)cc32)c2ccccc21 the results were rCAG RNA binder -1.
`Cc1ccccc1C(=O)Nc1cccc(C(=O)Nc2ccccc2C(=O)O)c1` gave FAS-TE inh -3, MPTP inh 1, GRIN3A LBD mod -5, rCAG RNA binder 36*, Myeloid diff MLP inactive, rCAG binder conf 23 and DNA CAG counter 3.
`COc1ccc(CN(C)CC(=O)Nc2ccccc2C(=O)NC2CC2)cc1F` gave FAS-TE inh 0, MPTP inh -2, GRIN3A LBD mod 0, rCAG RNA binder -2 and Myeloid diff MLP inactive.

Assay outcomes (PubChem BioAssay)
